Results taken from PubChem BioAssay (NCI).
Several values for one entry are separate records, joined by “and”; a condition that tells them apart may be missing. Identical values can stand only once. The panel holds about 83,000 compounds, 20% with a hit somewhere; the sample as a whole holds those more often.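 Testing used 96-well plates and a 48-hour single-concentration exposure. Example: -40 means 40% of the starting cells died.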 Activity calls are given as the source filed them. The calls were made as follows: active = growth percent below 10; inactive = the rest.

What was measured:
Assay in all cases: NCI-60 one-dose screen, 48 h (100 = growth as untreated, 0 = no growth, -100 = all killed)
Conditions in all cases: 10 µM unless noted
SR leukemia = tested on: SR leukemia
RPMI-8226 leukemia = tested on: RPMI-8226 leukemia
OVCAR-8 ovarian = tested on: OVCAR-8 ovarian
OVCAR-5 ovarian = tested on: OVCAR-5 ovarian
OVCAR-4 ovarian = tested on: OVCAR-4 ovarian
SK-OV-3 ovarian = tested on: SK-OV-3 ovarian
IGROV1 ovarian = tested on: IGROV1 ovarian
OVCAR-3 ovarian = tested on: OVCAR-3 ovarian
HS 578T breast = tested on: HS 578T breast
NCI/ADR-RES ovarian = tested on: NCI/ADR-RES ovarian

Measured: growth

NC(=O)c1c(NC(=O)/C=C/c2cccs2)sc2c1CCC(=O)C2
inactive: SR leukemia 11.2% | OVCAR-8 ovarian 20.2% | OVCAR-5 ovarian 79.3% | OVCAR-4 ovarian 14.2% | SK-OV-3 ovarian 94.7% | IGROV1 ovarian 24.4% | OVCAR-3 ovarian 13.8% | HS 578T breast 26.7% | NCI/ADR-RES ovarian 52.4%
active: RPMI-8226 leukemia -9.58%

CN(C)CC1(C)Cc2ccsc2C1O (stereo not given)
inactive: SR leukemia 102% and 83.2% | RPMI-8226 leukemia 106% and 98.8% | OVCAR-8 ovarian 110% and 105% | OVCAR-5 ovarian 101% and 105% | OVCAR-4 ovarian 113% and 100% | SK-OV-3 ovarian 109% and 104% | IGROV1 ovarian 123% and 110% | OVCAR-3 ovarian 127% and 105% | HS 578T breast 129% | NCI/ADR-RES ovarian 106% and 103%

Cc1ccc(Nc2nc(-c3cc(O)c(C)c(C)c3O)cs2)cc1
inactive: SR leukemia 70.3% | RPMI-8226 leukemia 77.5% | OVCAR-8 ovarian 84.1% | OVCAR-5 ovarian 109% | OVCAR-4 ovarian 105% | SK-OV-3 ovarian 105% | IGROV1 ovarian 92.9% | OVCAR-3 ovarian 104% | HS 578T breast 97.9% | NCI/ADR-RES ovarian 73%

O=C1/C(=C/c2cn(-c3ccccc3)nc2-c2ccccc2)SC(=S)N1c1ccccc1
inactive: SR leukemia 108% | RPMI-8226 leukemia 107% | OVCAR-8 ovarian 104% | OVCAR-5 ovarian 106% | OVCAR-4 ovarian 103% | SK-OV-3 ovarian 111% | IGROV1 ovarian 94.5% | OVCAR-3 ovarian 109% | HS 578T breast 101% | NCI/ADR-RES ovarian 103%

Cc1ccc(S(=O)(=O)OC[C@@]2(C)CC[C@]3(C)CC[C@]4(C)C(=C3C2)C=C[C@@H]2[C@@]3(C)CCCNC(C)(C)[C@@H]3CC[C@]24C)cc1
active: SR leukemia -30.9% | RPMI-8226 leukemia -66% | OVCAR-8 ovarian -65.6% | OVCAR-4 ovarian -40.5% | IGROV1 ovarian -2.07% | NCI/ADR-RES ovarian -19.7%
inactive: OVCAR-5 ovarian 34.8% | SK-OV-3 ovarian 104% | OVCAR-3 ovarian 23.5% | HS 578T breast 83.4%

Cc1ccc(S(=O)(=O)Nc2cc(Sc3ccccc3)c(O)c3ccccc23)cc1
inactive: SR leukemia 20.8% | RPMI-8226 leukemia 28.8% | OVCAR-5 ovarian 106% | SK-OV-3 ovarian 115% | IGROV1 ovarian 85% | HS 578T breast 98.7%
active: OVCAR-8 ovarian -0.704% | OVCAR-4 ovarian -99.7% | OVCAR-3 ovarian -5.01% | NCI/ADR-RES ovarian 5.05%

O=C(/C=C/C12c3ccccc3C(c3ccccc31)C1C(=O)NC(=O)C12)c1ccncc1 (stereo not given)
inactive: OVCAR-5 ovarian 13.7% | OVCAR-4 ovarian 31.8% | SK-OV-3 ovarian 71.8% | HS 578T breast 38% | NCI/ADR-RES ovarian 23.9%
active: SR leukemia 1.11% | RPMI-8226 leukemia -29.6% | OVCAR-8 ovarian 1.79% | IGROV1 ovarian 9.72% | OVCAR-3 ovarian 4.84%

O=C(NNc1ccccc1)c1ncc[nH]1
inactive: SR leukemia 104% | RPMI-8226 leukemia 53.5% | OVCAR-8 ovarian 80.9% | OVCAR-5 ovarian 65.3% | OVCAR-4 ovarian 48.4% | SK-OV-3 ovarian 81.2% | IGROV1 ovarian 71.1% | OVCAR-3 ovarian 64.3% | HS 578T breast 89.2% | NCI/ADR-RES ovarian 78.6%

COc1cc(NC2CCCCC2O)c2nc(-c3ccc(Cl)cc3)ccc2c1 (stereo not given)
active: SR leukemia -4.63%
inactive: RPMI-8226 leukemia 58.3% and 34.2% | OVCAR-8 ovarian 85.5% and 90.1% | OVCAR-5 ovarian 107% and 94.6% | OVCAR-4 ovarian 75.6% and 76.7% | SK-OV-3 ovarian 101% and 105% | IGROV1 ovarian 97.2% and 96% | OVCAR-3 ovarian 88.1% and 112% | HS 578T breast 85.4% and 138% | NCI/ADR-RES ovarian 84.5%

COc1nc(=O)n(C2C=CC(=O)O2)cc1F (stereo not given)
active: SR leukemia -19.8%
inactive: RPMI-8226 leukemia 70.1% | OVCAR-8 ovarian 46% | OVCAR-5 ovarian 129% | OVCAR-4 ovarian 71.3% | SK-OV-3 ovarian 98.7% | IGROV1 ovarian 116% | OVCAR-3 ovarian 33.8% | HS 578T breast 94.4% | NCI/ADR-RES ovarian 111%

COC1=CC(c2ccc[nH]2)=N/C1=C\c1[nH]c(C)c(C(=O)Oc2ccccc2)c1C
active: SR leukemia 6.67% | RPMI-8226 leukemia -13.4% | OVCAR-8 ovarian -13.8% | OVCAR-5 ovarian -41.5% | OVCAR-4 ovarian -48.8% | SK-OV-3 ovarian 1.25% | IGROV1 ovarian -35.4% | OVCAR-3 ovarian -39.7% | HS 578T breast -27.5% | NCI/ADR-RES ovarian -3.96%

COc1ccc(C/C(C)=C(/c2ccc(OCCN3CCCCCC3)cc2)c2ccc(OC(=O)c3ccccc3)cc2)cc1
inactive: SR leukemia 71.3% | RPMI-8226 leukemia 112% | OVCAR-8 ovarian 107% | OVCAR-5 ovarian 98.2% | OVCAR-4 ovarian 116% | SK-OV-3 ovarian 93.7% | IGROV1 ovarian 106% | OVCAR-3 ovarian 117% | HS 578T breast 98.5% | NCI/ADR-RES ovarian 111%

O=c1c2c([nH]c3ccccc13)CCCC2
inactive: SR leukemia 87.9% and 10.9% | RPMI-8226 leukemia 87.2% and 38.6% | OVCAR-8 ovarian 99.8% and 40.5% | OVCAR-5 ovarian 91.3% and 78.2% | OVCAR-4 ovarian 100% and 68.5% | SK-OV-3 ovarian 104% and 44.2% | IGROV1 ovarian 111% and 44.1% | HS 578T breast 98.2% and 72.4% | NCI/ADR-RES ovarian 104% and 22.2%
118% (inactive) and -8.45% (active): OVCAR-3 ovarian

COC(=O)c1nc(-c2ccc(C)cc2)oc1S(=O)(=O)c1ccc(Cl)cc1
inactive: RPMI-8226 leukemia 81.2% | OVCAR-8 ovarian 94.2% | OVCAR-5 ovarian 96.3% | OVCAR-4 ovarian 100% | SK-OV-3 ovarian 97.4% | IGROV1 ovarian 89.3% | OVCAR-3 ovarian 107% | HS 578T breast 105% | NCI/ADR-RES ovarian 105%
active: SR leukemia -15.7%

O=C(/C=C/c1ccc([N+](=O)[O-])cc1)c1ccccc1
inactive: RPMI-8226 leukemia 41.6% | OVCAR-8 ovarian 98.3% | OVCAR-5 ovarian 106% | OVCAR-4 ovarian 98.1% | SK-OV-3 ovarian 92.5% | IGROV1 ovarian 87.3% | OVCAR-3 ovarian 99.6% | HS 578T breast 93.2% | NCI/ADR-RES ovarian 103%
active: SR leukemia 7.6%

CCCCC1COc2cccc3c2N1C=C/C3=C\C(=O)N(C)c1cccc(Cl)c1 (stereo not given)
inactive: SR leukemia 94.9% | RPMI-8226 leukemia 92.3% | OVCAR-8 ovarian 97.1% | OVCAR-5 ovarian 102% | OVCAR-4 ovarian 72.8% | SK-OV-3 ovarian 95.3% | IGROV1 ovarian 103% | OVCAR-3 ovarian 96.4% | HS 578T breast 99.8% | NCI/ADR-RES ovarian 97.7%

CC(C)(C)CC(N)=O
inactive: SR leukemia 102% | RPMI-8226 leukemia 107% | OVCAR-8 ovarian 97.7% | OVCAR-5 ovarian 102% | OVCAR-4 ovarian 100% | SK-OV-3 ovarian 88.2% | IGROV1 ovarian 112% | OVCAR-3 ovarian 110% | HS 578T breast 106% | NCI/ADR-RES ovarian 102%

Nc1[nH]nc(Nc2ccccc2)c1-c1nc2ccccc2s1
inactive: SR leukemia 13.6% | RPMI-8226 leukemia 24% | OVCAR-8 ovarian 38.4% | OVCAR-5 ovarian 34.5% | OVCAR-4 ovarian 29.5% | SK-OV-3 ovarian 48.8% | IGROV1 ovarian 28.5% | OVCAR-3 ovarian 25.3% | HS 578T breast 47.2% | NCI/ADR-RES ovarian 30%

Nc1nc(N)c2c(n1)NC(c1cccc(Nc3ccnc4cc(C(F)(F)F)ccc34)c1)CC(c1ccc(F)cc1)=N2 (stereo not given)
active: SR leukemia -7.72% | RPMI-8226 leukemia 3.03%
inactive: OVCAR-8 ovarian 63.1% | OVCAR-5 ovarian 108% | OVCAR-4 ovarian 57.9% | SK-OV-3 ovarian 63.1% | IGROV1 ovarian 50.5% | OVCAR-3 ovarian 26.4% | HS 578T breast 42.1% | NCI/ADR-RES ovarian 70.7%

COc1ccc(C/C(C)=C(\c2ccc(O)cc2)c2ccc(OCCCN(C)C)cc2)cc1
inactive: SR leukemia 59.7% | RPMI-8226 leukemia 86.8% | OVCAR-8 ovarian 89.5% | OVCAR-5 ovarian 102% | OVCAR-4 ovarian 92.6% | SK-OV-3 ovarian 101% | IGROV1 ovarian 102% | OVCAR-3 ovarian 98.3% | HS 578T breast 89% | NCI/ADR-RES ovarian 98.5%

O=C(/C=C/c1ccc(F)cc1)Nc1ncc(Cc2ccc(F)cc2)s1
inactive: SR leukemia 25.2% | RPMI-8226 leukemia 44.9% | OVCAR-8 ovarian 51.9% | OVCAR-5 ovarian 62.8% | OVCAR-4 ovarian 64.3% | SK-OV-3 ovarian 41.4% | IGROV1 ovarian 46.8% | OVCAR-3 ovarian 12.4% | HS 578T breast 23% | NCI/ADR-RES ovarian 35.5%

[2H]C([2H])([2H])Oc1cc(F)ccc1/C=C/C(=O)/C=C(/C=C/c1ccc(F)cc1OC([2H])([2H])[2H])OB(F)F
active: RPMI-8226 leukemia 3.53% | OVCAR-8 ovarian 4.99% | NCI/ADR-RES ovarian 1.89%
inactive: SR leukemia 41.7% | OVCAR-5 ovarian 104% | OVCAR-4 ovarian 17.5% | SK-OV-3 ovarian 101% | IGROV1 ovarian 12% | OVCAR-3 ovarian 10.5% | HS 578T breast 46.3%

COc1ccc2c(c1)CC[C@@H]1[C@@H]2CC[C@]2(C)C3C(=CCC4C(=O)N(c5ccccc5)C(=O)C43)C[C@@H]12 (stereo not given in full)
inactive: SR leukemia 99.1% | RPMI-8226 leukemia 61.2% | OVCAR-8 ovarian 86.2% | OVCAR-5 ovarian 75.7% | OVCAR-4 ovarian 78.8% | SK-OV-3 ovarian 103% | IGROV1 ovarian 113% | OVCAR-3 ovarian 87.3% | HS 578T breast 97.6% | NCI/ADR-RES ovarian 85.8%
